Measurements reported in PubChem BioAssay (NCATS).
Results filed as inconclusive are left out. Active and inactive are the calls of the source. Unless noted, calls come from the whole dose curve; as a rule, active = well fitted curve in either direction with a large enough effect (not every such curve was filed as active); inconclusive = small, poorly fitted or top-dose-only effect, or another doubt; inactive = flat fitted curve, though single readings scatter.

Key:
[1] = biological target: Lysosomal acid glucosylceramidase (Homo sapiens) (UniProt P04062); experiment: Glucocerebrosidase-p2 (AID 348; in the data active = potency below about 10 µM; note: potency is the fitted concentration of half-maximal effect); conditions: purified GBA, blue fluorogenic substrate, 40 min
Chain of Lysosomal acid glucosylceramidase (Homo sapiens) (P04062 whole entry, looked up): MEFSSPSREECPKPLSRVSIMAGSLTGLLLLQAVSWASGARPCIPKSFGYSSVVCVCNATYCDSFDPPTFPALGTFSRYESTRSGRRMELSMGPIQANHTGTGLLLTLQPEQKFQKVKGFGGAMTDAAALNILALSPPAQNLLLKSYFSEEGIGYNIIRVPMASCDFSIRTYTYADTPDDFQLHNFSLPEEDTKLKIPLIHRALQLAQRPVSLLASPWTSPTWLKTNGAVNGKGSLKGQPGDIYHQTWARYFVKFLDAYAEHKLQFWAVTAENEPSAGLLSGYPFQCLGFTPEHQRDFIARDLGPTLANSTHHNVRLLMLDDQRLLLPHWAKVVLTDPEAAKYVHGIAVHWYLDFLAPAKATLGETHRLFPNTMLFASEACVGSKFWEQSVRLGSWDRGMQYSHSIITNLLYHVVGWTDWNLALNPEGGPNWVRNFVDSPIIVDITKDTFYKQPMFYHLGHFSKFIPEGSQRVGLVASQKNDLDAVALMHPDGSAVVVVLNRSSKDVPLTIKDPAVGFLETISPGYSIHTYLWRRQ
Method in brief: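 Compounds titrated from 0.6 nM upwards against 0.2 nM enzyme in pH 5.9 citric acid/KH2PO4, taurocholate, tween-20; blue fluorogenic substrate 80 uM, 40 min room temperature, stopped and read Ex 365/Em 440 for AC50.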

[2] = AP1 Signaling Pathway (AID 357); conditions: ME-180 AP-1-bla reporter, EGF-induced, beta-lactamase ratio, 5 h; at 7.69 µM (top of the series) unless noted; note: % is set by controls: 0 for no effect and ±100 for the full control effect
Method in brief: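 ME-180 cells with beta-lactamase reporter under AP-1 response element, stimulated with EC50 EGF; compounds tested in titration series, 5 h at 37 °C. CCF4 substrate added 2.5 h at room temperature; 460/530 nm emission ratio gave %activity and AC50.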

[3] = NFAT Signaling Pathway (AID 444); conditions: Jurkat NFAT-bla M1, carbachol, beta-lactamase ratio, 5 h; at 7.69 µM (top of the series) unless noted;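 note: carbachol stimulus at about its EC50 of 1 µM final; % is set by controls: 0 for no effect and ±100 for the full control effect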
Method in brief: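 Jurkat cells carrying an NFAT-driven β-lactamase reporter and co-transfected muscarinic M1 receptor were treated with compound plus carbachol (1 uM final, an EC50 level) for 5 h at 37 °C. CCF4 loading followed for 1 h at RT; 460/530 nm ratio gave %activity.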

[4] = Stat Signaling Pathway (AID 446); conditions: ME-180 SIE beta-lactamase reporter, IL-6 stimulated, 5 h; at 7.69 µM (top of the series) unless noted;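 note: ME-180 cervical cancer cells given 40 pM IL-6 alongside compound; SIE-controlled beta-lactamase reporter measured as 460/530 nm FRET emission ratio; % is set by controls: 0 for no effect and ±100 for the full control effect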
Method in brief: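 ME-180 cells carrying a SIE-driven beta-lactamase reporter are stimulated with 40 pM IL-6 for 5 h at 37C in the presence of compound. The 460/530 nm FRET substrate ratio is read after 2.5 h at RT. Data are normalised to 300 pM IL-6 and to 125 nM JAK inhibitor controls.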

[5] = biological target: Glucocorticoid receptor (Homo sapiens) (UniProt P04150); experiment: GR-EFC Redistribution (AID 451; calls by dose curve; note: potency is the fitted concentration of half-maximal effect); conditions: CHO-K1 GR-EFC translocation, beta-gal luminescence, 2 h
Chain of Glucocorticoid receptor (Homo sapiens) (P04150 whole entry, looked up, the tested form may be a part): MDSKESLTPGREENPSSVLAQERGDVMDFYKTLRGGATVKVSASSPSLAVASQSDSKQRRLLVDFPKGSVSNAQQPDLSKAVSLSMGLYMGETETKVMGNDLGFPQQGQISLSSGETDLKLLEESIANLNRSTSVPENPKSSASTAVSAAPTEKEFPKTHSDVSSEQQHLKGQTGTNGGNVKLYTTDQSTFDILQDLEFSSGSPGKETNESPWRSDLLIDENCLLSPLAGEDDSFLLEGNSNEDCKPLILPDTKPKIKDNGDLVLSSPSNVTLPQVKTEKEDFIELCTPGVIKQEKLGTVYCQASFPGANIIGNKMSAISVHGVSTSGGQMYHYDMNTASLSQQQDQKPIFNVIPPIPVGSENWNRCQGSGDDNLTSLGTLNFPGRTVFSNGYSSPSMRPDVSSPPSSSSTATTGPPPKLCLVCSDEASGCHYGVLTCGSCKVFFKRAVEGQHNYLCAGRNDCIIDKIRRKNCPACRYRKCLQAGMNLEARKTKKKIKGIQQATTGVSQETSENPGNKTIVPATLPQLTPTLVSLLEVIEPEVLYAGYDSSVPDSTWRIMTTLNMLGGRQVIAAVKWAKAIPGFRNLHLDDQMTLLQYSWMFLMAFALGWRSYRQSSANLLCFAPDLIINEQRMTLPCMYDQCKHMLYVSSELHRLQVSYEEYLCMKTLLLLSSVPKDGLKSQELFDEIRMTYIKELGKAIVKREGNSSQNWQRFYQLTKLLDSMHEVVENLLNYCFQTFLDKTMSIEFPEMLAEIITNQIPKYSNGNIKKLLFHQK
Method in brief: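 CHO-K1 cells stably expressing nuclear-localized β-gal enzyme acceptor and GR fused C-terminally to the enzyme donor fragment; ligand-driven nuclear translocation restores β-gal by complementation. Compounds titrated up to 46 uM final, 2 h at 37 °C; luminescence read.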

[6] = biological target: Mitogen-activated protein kinase 10 (Mus musculus) (UniProt Q61831); experiment: JNK3 AlphaScreen Assay (AID 530); conditions: JNK3 lysate, c-Jun phosphorylation; series mostly up to 57.1 µM;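 note: kinase came from lysate of stimulated human HepG2 cells; signal reports phosphorylation of biotinylated GST-cJun 1-79 at Ser73 with 10 µM ATP; % is set by controls: 0 for no effect and ±100 for the full control effect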
Method in brief: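 JNK3 came from HepG2 lysates pre-activated with IL-1beta and TNF-alpha and phosphorylated biotinylated GST-cJun (1-79) at 10 uM ATP, pH 7.6, room temperature. Compounds were titrated. AlphaScreen signal used anti-phospho-cJun (Ser73) antibody.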

[7] = biological target: 3',5'-cyclic-AMP phosphodiesterase 4B (Homo sapiens) (UniProt Q07343); experiment: qHTS Assay for Inhibitors of PDE-IV (AID 607; active = well fitted activation curve with a large enough effect in the main read-out, with a control signal flat, not every such curve was filed as active; note: % of control where 0% means no effect); conditions: HEK293 ACTOne CNG channel cells, membrane potential fluorescence; series mostly up to 22.9 µM
Chain of 3',5'-cyclic-AMP phosphodiesterase 4B (Homo sapiens) (Q07343 whole entry, looked up): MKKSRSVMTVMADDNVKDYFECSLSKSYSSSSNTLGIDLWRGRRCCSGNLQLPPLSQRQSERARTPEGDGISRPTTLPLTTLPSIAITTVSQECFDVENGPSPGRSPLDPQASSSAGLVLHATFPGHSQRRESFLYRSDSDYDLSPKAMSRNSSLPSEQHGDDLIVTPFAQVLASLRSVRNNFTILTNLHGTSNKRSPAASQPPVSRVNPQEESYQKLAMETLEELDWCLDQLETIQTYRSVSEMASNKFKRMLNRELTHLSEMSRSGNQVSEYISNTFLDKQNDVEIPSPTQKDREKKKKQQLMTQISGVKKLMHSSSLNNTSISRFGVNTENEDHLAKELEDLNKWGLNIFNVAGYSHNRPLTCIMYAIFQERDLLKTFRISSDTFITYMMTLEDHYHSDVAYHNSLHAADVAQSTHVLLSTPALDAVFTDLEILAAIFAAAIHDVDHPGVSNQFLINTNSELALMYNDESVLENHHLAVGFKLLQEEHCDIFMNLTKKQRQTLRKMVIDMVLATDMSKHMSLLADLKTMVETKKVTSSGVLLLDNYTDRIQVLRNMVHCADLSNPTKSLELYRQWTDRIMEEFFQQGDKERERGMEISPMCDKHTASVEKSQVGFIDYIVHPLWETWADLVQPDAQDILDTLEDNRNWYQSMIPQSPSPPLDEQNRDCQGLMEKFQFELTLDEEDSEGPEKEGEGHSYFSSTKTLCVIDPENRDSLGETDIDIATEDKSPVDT
Method in brief: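 HEK293 ACTOne cells with CNG channel (1000/well), endogenous PDE4; membrane potential dye, compounds up to 22.9 uM final. Fluorescence Ex 535/Em 590; RO 20-1724 (100 uM final) as reference.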

[8] = Confirmation and Secondary Assay for Modulators of Hemoglobin Beta Chain Splicing at IVS2 654 locus (AID 910; active = well fitted curve in the direction sought with a large enough effect; an effect the other way counts as inactive or inconclusive;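 note: per-well total GFP intensity by laser scanning cytometry after 2-day treatment; % of control where 0% means no effect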); conditions: HeLa EGFP-654 splicing reporter, GFP fluorescence, 48 h; series mostly up to 38.3 µM
Method in brief: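 HeLa cells stably carrying EGFP interrupted by mutant beta-globin IVS2-654 intron (CMV-driven) were treated with compound for 2 days at 37C; corrected splicing was scored as total peak GFP intensity per well (488 nm excitation, 500-520 nm emission).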

[9] = Confirmation and Secondary Assay for Modulators of Hemoglobin Beta Chain Splicing at IVS2 705 locus (AID 930; active = well fitted curve in the direction sought with a large enough effect; an effect the other way counts as inactive or inconclusive;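 note: HeLa cells stably expressing the EGFP-705 splicing reporter; GFP fluorescence per well restored by corrected splicing of the IVS2-705 intron in EGFP; % of control where 0% means no effect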); conditions: HeLa EGFP-705 splicing reporter, GFP fluorescence, 48 h; series mostly up to 38.3 µM
Method in brief: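 Fluorescence gain (488 nm laser, 500-520 nm PMT) reflects restored correct splicing of a mutant IVS2-705 intron inside EGFP in stably transfected HeLa cells after 2-day compound treatment.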

[10] = qHTS Assay for Lipid Storage Modulators (AID 1519; calls by dose curve); conditions: Drosophila S3 cells, BODIPY lipid droplet/cell ratio, laser cytometry, cells loaded with oleic acid; for activity change, negative = inhibition: at 57.5 µM (top of the series)
Method in brief: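 Cells seeded at 5,000 per well were treated with compounds over a concentration series and loaded with oleic acid (400 uM, as added). Lipid droplet fluorescence (488 nm excitation, 500-530 nm channel) was read by laser-scanning cytometry and normalized to 20 uM Triacsin C.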

[11] = biological target: Ubiquitin carboxyl-terminal hydrolase 1 (Homo sapiens) (UniProt O94782); experiment: Inhibitors of USP1/UAF1: Pilot qHTS (AID 504865; active = well fitted curve in the direction sought with a large enough effect; an effect the other way counts as inactive or inconclusive;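 note: rhodamine fluorescence freed from ubiquitin-rhodamine substrate followed over time; top concentration of the series differs between compounds; % is set by controls: 0 for no effect and ±100 for the full control effect; nearly all actives have a fitted effect of over 35% in size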); conditions: purified USP1/UAF1, Ub-rhodamine cleavage fluorescence; series mostly up to 54.9 µM
Chain of Ubiquitin carboxyl-terminal hydrolase 1 (Homo sapiens) (O94782 whole entry, looked up): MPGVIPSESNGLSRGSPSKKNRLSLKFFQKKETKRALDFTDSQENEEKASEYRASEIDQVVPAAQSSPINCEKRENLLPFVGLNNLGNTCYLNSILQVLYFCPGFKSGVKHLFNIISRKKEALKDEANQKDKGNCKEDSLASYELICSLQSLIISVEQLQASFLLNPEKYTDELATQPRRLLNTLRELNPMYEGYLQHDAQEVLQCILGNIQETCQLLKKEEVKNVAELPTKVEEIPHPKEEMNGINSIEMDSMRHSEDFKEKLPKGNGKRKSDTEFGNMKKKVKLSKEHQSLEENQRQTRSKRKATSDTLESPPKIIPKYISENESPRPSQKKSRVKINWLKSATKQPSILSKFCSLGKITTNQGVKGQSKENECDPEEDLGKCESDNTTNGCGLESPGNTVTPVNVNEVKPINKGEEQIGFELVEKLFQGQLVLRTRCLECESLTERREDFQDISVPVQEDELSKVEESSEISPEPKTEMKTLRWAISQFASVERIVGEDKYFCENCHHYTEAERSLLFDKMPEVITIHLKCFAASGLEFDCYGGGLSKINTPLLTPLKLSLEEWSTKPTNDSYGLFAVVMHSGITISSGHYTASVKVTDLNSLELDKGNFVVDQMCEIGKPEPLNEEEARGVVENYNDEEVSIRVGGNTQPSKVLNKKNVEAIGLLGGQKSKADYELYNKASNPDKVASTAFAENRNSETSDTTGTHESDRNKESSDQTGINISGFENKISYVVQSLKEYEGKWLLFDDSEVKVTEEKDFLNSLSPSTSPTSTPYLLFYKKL
Method in brief: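 Kinetic fluorescence assay: 1nM USP1/UAF1, 15 min compound preincubation, then 150nM Ub-Rho; 480/540 nm.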

[12] = Primary qHTS for small molecule stabilizers of the endoplasmic reticulum resident proteome: Secreted ER Calcium Modulated Protein (SERCaMP) assay (AID 1508630; active = well fitted curve in the direction sought with a large enough effect; an effect the other way counts as inactive or inconclusive; note: % is set by controls: 0 for no effect and ±100 for the full control effect); conditions: SH-SY5Y GLuc-SERCaMP (Gaussia luciferase released on ER calcium loss) secretion, thapsigargin, luminescence; series mostly up to 38.4 µM
Method in brief: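 GLuc-SERCaMP-expressing SH-SY5Y cells, pretreated 16 h with compound, are challenged with thapsigargin to empty ER calcium stores; after 4 h, coelenterazine is added directly to the medium and luminescence is imaged.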

[13] = measured here: cell count channel max response
[14] = measured here: lipid channel max response

Cc1cnc(CNc2ccnc(-c3ccc(C(=O)N(C)C)cc3)n2)cn1
6.03%: max response [10, 13]
inactive: Potency [1] > 11.4 µM | activity change, negative = inhibition [2] 9.07% | activity change, negative = inhibition [3] 1.49% | activity, negative = inhibition [4] 0.405% | Potency [5] > 46 µM | Potency [6] | Potency [7] | Potency [8] | outcome [9] | activity change, negative = inhibition [10] 9.3% | Potency [11] | outcome [12]
15.8%: max response [10, 14]

CS(=O)(=O)N1CCC2(CC1)CN(c1ccccn1)C2
7.05%: max response [10, 13]
10.2%: max response [10, 14]
inactive: Potency [1] > 11.4 µM | activity change, negative = inhibition [2] 2.96% | activity change, negative = inhibition [3] -0.983% | activity, negative = inhibition [4] 5.22% | Potency [5] > 46 µM | Potency [6] | Potency [7] | activity change, negative = inhibition [10] 2.99% | outcome [12]

CC(C)NC(=O)N1CC[C@@]2(CCCN(C(=O)c3ccncc3)C2)C1
0.996%: max response [10, 14]
-1.86%: max response [10, 13]
inactive: Potency [1] > 11.4 µM | activity change, negative = inhibition [2] -20.1% | activity change, negative = inhibition [3] 16.9% | activity, negative = inhibition [4] -4.77% | Potency [5] > 46 µM | Potency [6] | Potency [7] | activity change, negative = inhibition [10] 0.271% | outcome [12]

COCC(=O)N1CCC2(CC1)CCN(c1ccccc1)CC2
inactive: Potency [1] > 11.4 µM | activity change, negative = inhibition [2] -2.33% | activity change, negative = inhibition [3] 15.9% | activity, negative = inhibition [4] -2.7% | Potency [5] > 46 µM | Potency [6] | Potency [7] | activity change, negative = inhibition [10] -1.96% | outcome [12]
3.97%: max response [10, 14]
4.08%: max response [10, 13]

CC(=O)N1CCC2(CC1)CN(C(=O)Nc1cccc(C#N)c1)C2
1.82%: max response [10, 14]
-2.48%: max response [10, 13]
inactive: Potency [1] > 11.4 µM | activity change, negative = inhibition [2] -2.26% | activity change, negative = inhibition [3] 4.7% | activity, negative = inhibition [4] 11.4% | Potency [5] > 46 µM | Potency [6] | Potency [7] | activity change, negative = inhibition [10] 2.51% | outcome [12]

COCC(=O)N1CCC[C@@]2(CCN(Cc3cc(C(F)(F)F)cc(C(F)(F)F)c3)C2)C1
inactive: Potency [1] > 11.4 µM | activity change, negative = inhibition [2] 3.75% | activity change, negative = inhibition [3] 6.67% | activity, negative = inhibition [4] 9.45% | Potency [5] > 46 µM | Potency [6] | Potency [7] | activity change, negative = inhibition [10] 5.27% | outcome [12]
7.6%: max response [10, 13]
16.2%: max response [10, 14]

CC(=O)N1CCC2(CCCN(C(=O)Nc3cccc(C#N)c3)C2)CC1
inactive: Potency [1] > 11.4 µM | activity change, negative = inhibition [2] -1.46% | activity change, negative = inhibition [3] -5.5% | activity, negative = inhibition [4] 4.81% | Potency [5] > 46 µM | Potency [6] | Potency [7] | activity change, negative = inhibition [10] 0.477% | outcome [12]
12.8%: max response [10, 13]
15.6%: max response [10, 14]

COc1ccc(C(=O)N2CCC[C@@]3(CCN(c4ccncc4)C3)C2)cc1
-10.7%: max response [10, 14]
-12%: max response [10, 13]
inactive: Potency [1] > 11.4 µM | activity change, negative = inhibition [2] -1.81% | activity change, negative = inhibition [3] -12.2% | activity, negative = inhibition [4] -6.9% | Potency [5] > 46 µM | Potency [6] | Potency [7] | activity change, negative = inhibition [10] 0.196% | outcome [12]

Cc1noc(C)c1C(=O)N1CCC[C@@]2(CCN(C(c3ccccc3)c3ccccc3)C2)C1
inactive: Potency [1] > 11.4 µM | activity change, negative = inhibition [2] -7.96% | activity change, negative = inhibition [3] -12.7% | activity, negative = inhibition [4] -6.89% | Potency [5] > 46 µM | Potency [6] | Potency [7] | activity change, negative = inhibition [10] 2.35% | outcome [12]
16.6%: max response [10, 14]
12.4%: max response [10, 13]

N#Cc1ccc(CN2CC[C@@]3(CCCN(C(=O)c4ccncc4)C3)C2)cc1
26%: max response [10, 14]
inactive: Potency [1] > 11.4 µM | activity change, negative = inhibition [2] -10.1% | activity change, negative = inhibition [3] -7.12% | activity, negative = inhibition [4] 8.24% | Potency [5] > 46 µM | Potency [6] | Potency [7] | activity change, negative = inhibition [10] 4.36% | outcome [12]
17.6%: max response [10, 13]

COC(=O)N1CCC[C@@]2(CCN(C(=O)NC(C)C)C2)C1
-3.79%: max response [10, 14]
inactive: Potency [1] > 11.4 µM | activity change, negative = inhibition [2] -4.17% | activity change, negative = inhibition [3] -22.1% | activity, negative = inhibition [4] 8.06% | Potency [5] > 46 µM | Potency [6] | Potency [7] | activity change, negative = inhibition [10] 2.29% | outcome [12]
-6.98%: max response [10, 13]

CC(C)NC(=O)N1CC2(CCN(C(=O)c3cccn3C)CC2)C1
15.6%: max response [10, 14]
inactive: Potency [1] > 11.4 µM | activity change, negative = inhibition [2] -10.8% | activity change, negative = inhibition [3] -17.2% | activity, negative = inhibition [4] 4.27% | Potency [5] > 46 µM | Potency [6] | Potency [7] | activity change, negative = inhibition [10] 2.27% | outcome [12]
10.2%: max response [10, 13]

O=C(c1cc(C(F)(F)F)cc(C(F)(F)F)c1)N1CCC2(CC1)CCN(c1ccccc1)CC2
10.5%: max response [10, 13]
0.292%: max response [10, 14]
inactive: Potency [1] > 11.4 µM | activity change, negative = inhibition [2] 24.2% | activity change, negative = inhibition [3] -4.75% | activity, negative = inhibition [4] -7.04% | Potency [5] > 46 µM | Potency [6] | Potency [7] | activity change, negative = inhibition [10] -9.68% | outcome [12]

CS(=O)(=O)N1CCC2(CCN(c3ccccn3)CC2)CC1
inactive: Potency [1] > 11.4 µM | activity change, negative = inhibition [2] -5.04% | activity change, negative = inhibition [3] -12.8% | activity, negative = inhibition [4] -2.94% | Potency [5] > 46 µM | Potency [6] | Potency [7] | activity change, negative = inhibition [10] 6.49% | outcome [12]
5.01%: max response [10, 13]
13.9%: max response [10, 14]
